CYP2C9 inh = blockers of cytochrome P450 2C9 activity – biochemical, luminescence, ADME assay, primary screen. actives 20% (n = 96,000). inhibition, % at 5 µM. P11712. CYP2C9 Supersomes, luciferin-H conversion;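 active = blocking of liver enzyme CYP2C9 beyond about 50% at 5 µM, limit read from the data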
Target sequence (P11712 whole entry, looked up): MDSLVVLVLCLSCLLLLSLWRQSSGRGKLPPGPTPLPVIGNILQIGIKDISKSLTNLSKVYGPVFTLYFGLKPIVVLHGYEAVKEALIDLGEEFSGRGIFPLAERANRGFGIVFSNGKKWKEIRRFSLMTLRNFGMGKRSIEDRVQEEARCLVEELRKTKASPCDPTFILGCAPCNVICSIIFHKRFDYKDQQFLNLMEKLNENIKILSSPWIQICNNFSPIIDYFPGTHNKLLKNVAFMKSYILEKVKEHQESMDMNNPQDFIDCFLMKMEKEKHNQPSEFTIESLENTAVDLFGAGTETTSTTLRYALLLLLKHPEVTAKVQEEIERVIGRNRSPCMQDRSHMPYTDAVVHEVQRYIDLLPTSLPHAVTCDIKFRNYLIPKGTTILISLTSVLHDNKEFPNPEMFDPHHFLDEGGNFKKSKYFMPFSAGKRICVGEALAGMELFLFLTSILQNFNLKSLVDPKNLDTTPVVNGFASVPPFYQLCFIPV
CYP2C19 inh = blockers of cytochrome P450 2C19 activity – biochemical, luminescence, ADME assay, primary screen. P33261. CYP2C19 Supersomes, luciferin-H EGE luminescence, 30 min. inhibition, % at 5 µM. actives 21% (n = 96,000);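 active = CYP2C19 inhibition above a set limit at 5 µM in the primary screen, cut at about 50% in these data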;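 note: plate controls were negative control wells for no effect and 2.5 mM tranylcypromine positive control for full effect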
PLK1 PBD inh = Plk1 polo box domain binding inhibitors, primary screen, biochemical, fluorescence polarization | Serine/threonine-protein kinase PLK1 (Homo sapiens), P53350 | Plk1 PBD phosphopeptide binding | inhibition, %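 (tested at about 20 µM)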 | actives 0.13% (n = 97,000) | AID 693, 2007; in the data active = inhibition above about 34%, passing the limit was not always enough
CYP2C19 activ = human CYP2C19 activators, primary screen, biochemical, luminescence. 96,000 tested, under 10 active. activation factor at 5 µM. recombinant CYP2C19, luciferin-H EGE luminescence; active compounds read high; 0 = fully inhibited enzyme, 1 = untreated enzyme. AID 1025, 2008. Cytochrome P450 2C19 (Homo sapiens), P33261;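 active = activation factor of at least 2 at 5 µM in the primary screen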;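 note: 0 = wells with 2.5 mM tranylcypromine and 1 = vehicle-only wells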
PLK1 kinase inh = human PLK1 kinase inhibitors, primary screen, biochemical, TR-FRET; recombinant PLK1 kinase, TR-FRET peptide phosphorylation; inhibition, % at 10 µM; actives 0.53% (n = 97,000); AID 619, 2007;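 active = inhibition of 50% or more in the single-concentration screen; inactive = inhibition below 50%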;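 note: 0% = DMSO max control and 100% = H-89 dihydrochloride min control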
CYP2C9 activ = human CYP2C9 activators, primary screen, biochemical, luminescence; Cytochrome P450 2C9 (Homo sapiens), P11712; recombinant CYP2C9, luciferin-H conversion; active compounds read high; factor 1 = untreated enzyme, 0 = blocked; activation factor at 5 µM; actives 1.4% (n = 96,000); AID 1024, 2008;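 active = activation factor of 2 or more for CYP2C9 at a 5 µM dose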;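 note: 0 = sulfaphenazole-blocked wells and 1 = vehicle-only wells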
* = called active by the depositor; · = not tested or not shown. Shown are actives, neighbours in structure and some others; about 28% of the full set was active somewhere.

SMILES | CYP2C9 inh | CYP2C19 inh | PLK1 PBD inh | CYP2C19 activ | PLK1 kinase inh | CYP2C9 activ
Cc1sc2nc(CN(CCc3ccccc3)C(=O)c3ccco3)[nH]c(=O)c2c1C | 21 | 1 | · | 1 | · | 0.8
COc1ccccc1NS(=O)(=O)c1ccc(Cl)cc1 | 30 | 99* | · | 0 | · | 0.7
CC(C)(C)c1cc(NS(=O)(=O)c2ccc3c(c2)OCCO3)on1 | · | · | 12 | · | -15 | ·
CCOC(=O)c1c(NC(=O)CSc2nc3cccnc3n2C)sc(C(C)=O)c1C | 69* | 27 | -8 | 0.7 | -13 | 0.3
CCOC(=O)C1CCN(C(=O)CCc2ccccc2)CC1 | 46 | 71* | -2 | 0.3 | -3 | 0.5
CC(C)(C)Nc1nc(OCC(F)(F)F)nc(OCC(F)(F)F)n1 | 4 | 7 | -8 | 0.9 | -14 | 1
Cc1cc(C)cc(NS(=O)(=O)c2ccc3[nH]cc(C(=O)NCc4ccco4)c(=O)c3c2)c1 | 65* | 12 | 11 | 0.9 | 2 | 0.4
O=c1cc(-c2ccncc2)oc2ccccc12 | 36 | 86* | -10 | 0.1 | 24 | 0.6
CS(=O)(=O)N1CCN(c2ccccc2NC(=O)c2ccc(-c3ccc(Br)cc3)o2)CC1 | 71* | 56* | -36 | 0.4 | -6 | 0.3
CCCNC(=O)CS(=O)Cc1nc(-c2cccc(OC)c2)oc1C (centres undefined) | 6 | 7 | -10 | 0.9 | -6 | 0.9
CCCn1c(CCC(=O)Nc2ccccc2Cc2ccccc2)nc2cc(S(=O)(=O)N3CCOCC3)ccc21 | 75* | 28 | -7 | 0.7 | -7 | 0.2
C=C(Cl)COc1ccc2c(CC)cc(=O)oc2c1 | 31 | 30 | 3 | 0.7 | -3 | 0.7
Cn1c(NC(=O)c2ccccc2Br)cc(=O)n(C)c1=O | -30 | -4 | · | 1 | · | 1.3
O=C(CSc1nnnn1Cc1ccccc1)Nc1ccc2c(c1)OCO2 | 39 | 32 | -18 | 0.7 | -12 | 0.6
O=C(CNC(=O)Cc1ccccc1)NCC(=O)OCc1ccc(C(=O)c2ccccc2)cc1 | 21 | 2 | -12 | 1 | -10 | 0.8
Oc1ccccc1-c1nc(NCCN2CCOCC2)c2ccccc2n1 | 97* | 89* | 23 | 0.1 | -10 | 0
Cc1cc2c(c(=O)n1Cc1cccnc1)C(Cc1ccccc1)C(C#N)=C(N)O2 (centres undefined) | 68* | 74* | 21 | 0.3 | -8 | 0.3
CCCN1C(=O)c2cc(C(=O)NCc3ccc(OC)cc3)ccc2C1O (centres undefined) | 15 | -3 | -18 | 1 | 2 | 0.9
CCc1nc(NCC2CCCN2CC)c2nnn(Cc3ccccc3F)c2n1 (centres undefined) | -9 | -2 | -1 | 1 | -6 | 1.1
COc1ccc(OC)c(NC(=O)C2CCN(c3ncccn3)CC2)c1 | -18 | 26 | -4 | 0.7 | -13 | 1.2
c1ccc(SCc2nc(-c3ccncc3)no2)cc1 | 83* | 96* | -14 | 0 | 2 | 0.2
CCOC(=O)N1CCC(N2C(=O)c3ccccc3C2Nc2cccnc2)CC1 (centres undefined) | 12 | -12 | · | 1.1 | · | 0.9
Cc1c(Cl)cccc1NC(=O)CCCN1C(=O)CCC1=O | 7 | 18 | 3 | 0.8 | -7 | 0.9
CCS(=O)(=O)NCC(c1cccnc1)N1CCN(c2ccc(F)cc2)CC1 (centres undefined) | 3 | 4 | -21 | 1 | -11 | 1
Cc1ccc(C)c(Cc2c(C)nc3c(C(=O)NCc4ccc5c(c4)OCO5)cnn3c2C)c1 | 87* | 43 | 1 | 0.6 | -5 | 0.1
SMILES | CYP2C9 inh | CYP2C19 inh | PLK1 PBD inh | CYP2C19 activ | PLK1 kinase inh | CYP2C9 activ
O=C(O)CCn1[nH]c(=O)c2ccccc2c1=O | -2 | -2 | 2 | 1 | -10 | 1
Cc1onc(-c2ccccc2Cl)c1C(=O)Nc1cccc2nsnc12 | 34 | 1 | -10 | 1 | -10 | 0.7
COc1ccc(-c2nc3c(n2O)CCCC3=O)cc1OC | -7 | -5 | -7 | 1.1 | -2 | 1.1
CCOc1ccccc1-n1nnnc1SCC(=O)Nc1cc2oc3ccccc3c2cc1OC | 51* | -4 | -1 | 1 | -5 | 0.5
Cc1ccccc1C(=O)c1cccn1CC(=O)N1CCCCCC1 | 32 | 33 | 0 | 0.7 | -11 | 0.7
Cc1nn(CC(=O)NCc2ccccc2)c(=O)c2ccccc12 | -169 | 27 | 6 | 0.7 | 1 | 2.7*
COC(=O)CSc1ccc(C#N)c(SCC(=O)OC)c1 | 3 | 12 | 7 | 0.9 | -6 | 1
Cc1cccc(-c2nc(CS(=O)CC(=O)NCC3CCCO3)c(C)o2)c1 (centres undefined) | 6 | 10 | · | 0.9 | · | 0.9
CCOC(=O)C1C(=O)CC(O)(c2ccccc2)CC1c1ccccc1 (centres undefined) | 82* | 73* | -21 | 0.3 | -9 | 0.2
Cc1ccc(NC2=C(N3CCOCC3)C(=O)c3ccccc3C2=O)cc1 | 57* | 44 | -20 | 0.6 | -10 | 0.4
Brc1ccc(-c2nnc3n2CCCCC3)cc1 | -3 | 22 | 22 | 0.8 | -8 | 1
O=C(c1ccc(S(=O)(=O)N2CCOCC2)cc1)N1CCCc2ccccc21 | 28 | 56* | -7 | 0.4 | -5 | 0.7
COc1ccc(-c2nnc3c4ccccc4c(C)nn23)cc1S(=O)(=O)N1CCN(CCO)CC1 | · | · | 1 | · | -9 | ·
Cc1ccc2nsnc2c1S(=O)(=O)N1CCCC1 | -33 | 37 | -7 | 0.6 | 5 | 1.3
Cc1ccc(S(=O)(=O)NCc2ccco2)c(C)c1C | -254 | 56* | 25 | 0.4 | -14 | 3.5*
O=c1cc(CSc2nnc(-c3cccs3)n2Cc2ccccc2)nc2sc3ccccc3n12 | 95* | 93* | 8 | 0.1 | -7 | 0
COc1ccc(C(=N/O)/C(=N/O)c2ccc(OC)cc2)cc1 | 27 | 60* | 1 | 0.4 | -11 | 0.7
COc1cc2c(=O)n(CC3CCCO3)c(=O)n(CC(=O)Nc3ccc(F)cc3F)c2cc1OC (centres undefined) | 44 | 15 | · | 0.9 | · | 0.6
O=C1CSc2ccc(C(=O)NCCC3=CCCCC3)cc2N1 | -5 | -2 | 20 | 1 | -17 | 1.1
CCOC(=O)c1oc2cccc(O)c2c1C | -144 | 45 | 11 | 0.6 | 2 | 2.4*
Cc1ccc(O)c(NC(=O)CCCC(=O)O)c1 | -4 | -11 | · | 1.1 | · | 1
CCCN(CCO)Cc1ccc(F)c(Br)c1 | 17 | 9 | 21 | 0.9 | -20 | 0.8
